Bioassay records: PubChem, The Scripps Research Institute Molecular Screening Center
hcDAF-12 act: H. contortus DAF-12 nuclear receptor activators, primary screen, cell-based, luminescence, HEK293, lit1-tk-luc reporter; AID 652067, 2013; activation, % at 6.8 µM; 370,000 compounds, 1.4% hits; HEK293 hcDAF-12 lit1-tk-luc reporter; 0% DMSO, 100% Δ7-dafachronic acid;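 active means activation above the mean of all tested compounds plus 3 SD, cut at about 5.5% in these data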;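 further: 100% = response to 3 µM Δ7-dafachronic acid high control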
DAX1 inh-1: DAX1 (NR0B1) inhibitors, primary screen, cell-based, HEK293, Gal4-DAX1, luciferase luminescence; 340,000 compounds, 0.99% hits; inhibition, % at 6.75 µM; HEK293 Gal4-DAX1 luciferase reporter; AID 504766, 2011;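 active means inhibition above the mean over all tested compounds plus 3 SD, cut at about 4.2% in these data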;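 further: 0% = DAX1-transfected cells with DMSO and 100% = empty-vector control cells with DMSO; inhibition shows as a rise in luminescence from relieved DAX1 repression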
Target sequence (P51843 207-470 limits assumed): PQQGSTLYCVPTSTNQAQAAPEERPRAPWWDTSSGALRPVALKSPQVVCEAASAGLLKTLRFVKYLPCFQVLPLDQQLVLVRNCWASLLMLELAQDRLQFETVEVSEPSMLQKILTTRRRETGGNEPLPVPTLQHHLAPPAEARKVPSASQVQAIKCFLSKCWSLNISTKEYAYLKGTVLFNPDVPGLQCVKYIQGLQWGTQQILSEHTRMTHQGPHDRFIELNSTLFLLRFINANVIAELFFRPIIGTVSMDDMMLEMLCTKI
ssDAF-12 act: S. stercoralis DAF-12 nuclear receptor activators, primary screen, cell-based, luminescence, HEK293, GRIP1 co-expression, lit1-tk-luc; Nuclear hormone receptor DAF-12 (Strongyloides stercoralis); HEK293 ssDAF-12/GRIP1 lit1-tk-luc reporter; % of 3 µM dafachronic acid response; activation, % at 6.8 µM; 370,000 compounds, 1% hits;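 active means activation above the mean over all tested compounds plus 3 SD, cut at about 0.9% in these data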;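 further: 0% = DMSO-only wells and 100% = 3 µM delta7-dafachronic acid wells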
DAX1 inh-2: DAX1 (NR0B1) inhibitors on StAR promoter, primary screen, cell-based, luminescence, SF-1 (NR5A1), full-length DAX-1; HEK293T StAR-luciferase reporter, SF-1/DAX-1 repression relief; inhibition, % at 6.8 µM; 370,000 compounds, 1.1% hits; AID 652010, 2013;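 active means inhibition above the mean over all tested compounds plus 3 SD, cut at about 3.6% in these data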;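 further: 0% = DAX-1 cells with DMSO and 100% = cells lacking DAX-1 with DMSO; higher inhibition means more luminescence from relief of DAX-1 repression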
hgDAF-12 ag: H. glycines DAF-12 receptor agonists, primary screen, cell-based, luminescence, HEK293, GAL4 fusion, UAS-luciferase; HEK293 GAL4-hgDAF12 UAS-luciferase reporter, agonist luminescence; normalized to butyrate control; activation, % at 6.8 µM; AID 687014, 2013; 370,000 compounds, 1.8% hits;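 active means activation above a cutoff set at the mean of all screened compounds plus 3 SD, cut at about 10% in these data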;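 further: 0% = DMSO wells and 100% = sodium butyrate wells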
Numbers without * were called inactive. Compounds with a hit are over-represented: about 4.1% of the library has one in this group of screens.

What do the screens show for `c1ccc(SCCN2CCc3ccccc3C2)cc1`?
hcDAF-12 act: 0.2; DAX1 inh-1: -0.6; ssDAF-12 act: -0.3; DAX1 inh-2: 0.6; hgDAF-12 ag: 4.8

What do the screens show for `CCOc1cc(/C=N/n2cnnc2)ccc1O`?
hcDAF-12 act: 6.5*; DAX1 inh-1: 0.0; ssDAF-12 act: -1.1; DAX1 inh-2: -0.1; hgDAF-12 ag: 0.2

What do the screens show for `C[C@@H]1COc2cc(N3CCOCC3)ccc2S(=O)(=O)N1`?
hcDAF-12 act: -0.2; ssDAF-12 act: -0.6; DAX1 inh-2: 0.1; hgDAF-12 ag: -0.4

Results for O=[N+]([O-])c1ccc(/C=N/NC(=S)Nc2ccccc2C(F)(F)F)o1 ?
hcDAF-12 act: 0.3; DAX1 inh-1: 4.2*; ssDAF-12 act: -0.6; DAX1 inh-2: -1.2; hgDAF-12 ag: -0.8

What do the screens show for `CCc1ccc(OCC(=O)N(C)C)c(Br)c1`?
hcDAF-12 act: -1.9; DAX1 inh-1: 5.5*; ssDAF-12 act: -0.8; DAX1 inh-2: 0.5; hgDAF-12 ag: 0.6

How did N#CCC[C@@H]1CC[C@]2(CCCN(C(=O)C3CCCC3)C2)O1 do in these assays?
hcDAF-12 act: -1.1; ssDAF-12 act: -1.4; DAX1 inh-2: 0.0; hgDAF-12 ag: 3.1

What do the screens show for `CC(C1CC1)N(Cc1ccccc1)C(=O)NC(=O)c1ccc(F)cc1` (stereo not given)?
hcDAF-12 act: 0.3; DAX1 inh-1: 1.1; ssDAF-12 act: -1.4; DAX1 inh-2: 2.6; hgDAF-12 ag: 12.2*

How did O=C(NCCc1ccccc1)c1cccs1 do in these assays?
hcDAF-12 act: 2.9; DAX1 inh-1: 0.7; ssDAF-12 act: 0.5; DAX1 inh-2: 3.0; hgDAF-12 ag: 11.4*

Results for O=C(Nc1ccccc1F)c1ccc(OCc2ccccc2)cc1 ?
hcDAF-12 act: 5.5; DAX1 inh-1: 1.4; ssDAF-12 act: -0.2; DAX1 inh-2: 1.6; hgDAF-12 ag: 10.7*

Results for Cc1cccc(C)c1N1CCN(CCn2c(=S)[nH]c3ccccc3c2=O)CC1 ?
hcDAF-12 act: -1.4; DAX1 inh-1: 4.2*; ssDAF-12 act: -1.4; DAX1 inh-2: 0.4; hgDAF-12 ag: -1.4

How did Cc1ccc(Oc2cccc3c2S(=O)(=O)N([C@H](C)c2ccccc2)C[C@@H](COCc2ccccc2)O3)cc1 do in these assays?
hcDAF-12 act: -1.9; ssDAF-12 act: -1.4; DAX1 inh-2: -0.6; hgDAF-12 ag: -0.7

What do the screens show for `Cc1ccccc1N(C)C(=O)Cn1nnc(-c2ccccc2F)n1`?
hcDAF-12 act: -2.4; ssDAF-12 act: -1.1; DAX1 inh-2: 0.3; hgDAF-12 ag: 2.2

What do the screens show for `COc1ccccc1N1CCN(C(=O)CCC(=O)O)CC1`?
hcDAF-12 act: -2.3; DAX1 inh-1: 5.5*; ssDAF-12 act: -0.8; DAX1 inh-2: 0.9; hgDAF-12 ag: 0.8

Results for O=C(O)CC(CC(=O)Nc1ccc(F)c(Cl)c1)c1ccc(Cl)cc1Cl (stereo not given) ?
hcDAF-12 act: -1.2; DAX1 inh-1: 10.1*; ssDAF-12 act: -2.0; DAX1 inh-2: 0.5; hgDAF-12 ag: 0.8

What do the screens show for `O=C(Nc1ccc(F)cc1)Nc1nc2ncccn2c1-c1ccc(F)cc1`?
hcDAF-12 act: -3.4; ssDAF-12 act: -1.5; DAX1 inh-2: -0.4; hgDAF-12 ag: -0.4

How did CCOc1ccc(S(=O)(=O)Nc2cc(SCC(=O)O)c(O)c3ccccc23)cc1 do in these assays?
hcDAF-12 act: 0.3; DAX1 inh-1: 0.1; ssDAF-12 act: 1.5*; DAX1 inh-2: -1.3; hgDAF-12 ag: -3.5

How did Oc1ccc2[nH]cc(CCc3ccccc3)c2c1-c1ccccc1 do in these assays?
hcDAF-12 act: -0.9; ssDAF-12 act: -1.3; DAX1 inh-2: -0.8; hgDAF-12 ag: -2.5

Results for CCCCSc1nnc(-c2ccccc2N)c(=O)[nH]1 ?
hcDAF-12 act: 5.9*; DAX1 inh-1: 0.2; ssDAF-12 act: -0.3; DAX1 inh-2: 0.9; hgDAF-12 ag: 11.1*

What do the screens show for `O=C(COC(=O)CCc1c[nH]c2ccccc12)Nc1ccc([N+](=O)[O-])cc1`?
hcDAF-12 act: 0.7; DAX1 inh-1: 5.2*; ssDAF-12 act: -1.2; DAX1 inh-2: -0.7; hgDAF-12 ag: -2.4

How did O=C(O)/C=C/C(=O)Nc1ccc(-c2ccccc2)cc1 do in these assays?
hcDAF-12 act: 0.2; DAX1 inh-1: -3.2; ssDAF-12 act: -1.1; DAX1 inh-2: 0.8; hgDAF-12 ag: 11.4*

Results for COc1cc(C(=O)NNC(=O)C2CC=CCC2C(=O)O)cc(OC)c1OC (stereo not given) ?
hcDAF-12 act: 0.3; DAX1 inh-1: 0.4; ssDAF-12 act: 1.9*; DAX1 inh-2: 0.6; hgDAF-12 ag: -3.7

How did COc1ccc(NC(=O)O/N=C/c2ccncc2)cc1 do in these assays?
hcDAF-12 act: 0.9; DAX1 inh-1: 4.6*; ssDAF-12 act: -1.2; DAX1 inh-2: 0.7; hgDAF-12 ag: 7.1

How did Oc1ccc(-c2cn3ccccc3n2)cc1O do in these assays?
hcDAF-12 act: 6.1*; DAX1 inh-1: 1.0; ssDAF-12 act: -0.2; DAX1 inh-2: 2.4; hgDAF-12 ag: 8.2

Results for Cc1cc(=O)[nH]c(N/N=C/c2ccc(N(C)C)cc2)n1 ?
hcDAF-12 act: -0.6; DAX1 inh-1: 0.3; ssDAF-12 act: -1.2; DAX1 inh-2: 0.4; hgDAF-12 ag: 1.4

Results for COc1cccc(NC(=O)C2CCCN2C(=O)Nc2cccc3c2OCO3)c1 (stereo not given) ?
hcDAF-12 act: -1.6; ssDAF-12 act: -0.6; DAX1 inh-2: -0.1; hgDAF-12 ag: 5.8

What do the screens show for `Cc1cc(C)c[n+](C2=C([O-])c3ccccc3C(=O)/C2=N\S(=O)(=O)c2cccs2)c1`?
hcDAF-12 act: 0.2; DAX1 inh-1: -1.4; ssDAF-12 act: -0.7; DAX1 inh-2: -0.6; hgDAF-12 ag: -6.1

What do the screens show for `CC(C)[C@H](NC(=O)C1CC1)C(=O)N1CCC[C@H]1C(=O)NCc1ccccc1`?
hcDAF-12 act: 0.4; ssDAF-12 act: -0.7; DAX1 inh-2: 0.7; hgDAF-12 ag: -1.3

Results for COc1cc(-c2noc(C)c2C(=O)NCc2ccc3c(c2)OCO3)cc(OC)c1OC ?
hcDAF-12 act: 0.5; DAX1 inh-1: 2.1; ssDAF-12 act: -1.6; DAX1 inh-2: 0.1; hgDAF-12 ag: -0.5

How did CN1C2=NC(c3ccc4ccccc4c3)CC(=O)N2/C(=C\c2ccccc2)C1c1ccccc1C(F)(F)F (stereo not given) do in these assays?
hcDAF-12 act: -1.5; ssDAF-12 act: -1.4; hgDAF-12 ag: -0.5
